Experimental data from PubChem BioAssay (NCI).
About 83,000 compounds went through this panel and 20% of them were active in at least one assay; those are over-represented in the sample as a whole.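 Treatment: one concentration, 48 hours, 96-well format. Scoring: percent growth, with anything below 10 considered active.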 Values without a mark were called inactive. The source made the active and inactive calls.

The molecules below were run on NCI/ADR-RES ovarian (assay: NCI-60 one-dose screen, 48 h (100 = growth as untreated, 0 = no growth, -100 = all killed)). Conditions: 10 µM unless noted.

Question: With `CC1(C)[C@@H](O[C@@H]2OC[C@@H](O[C@@H]3O[C@H](CO)[C@@H](O)[C@H](O)[C@H]3O[C@@H]3OC[C@@H](O)[C@H](O)[C@H]3O)[C@H](O)[C@H]2O[C@@H]2O[C@H](CO)[C@@H](O)[C@H](O)[C@H]2O)CC[C@]2(C)[C@H]3CC[C@]45OC[C@@]6(CC[C@](C)(C=O)C[C@H]64)[C@H](O)C[C@@]5(C)[C@]3(C)CC[C@@H]12` as the molecule, how does the growth read?
Answer: -21.7% (active)

Question: `O=C(CCl)NNc1nccc(Nc2ccc(S(=O)(=O)Nc3ccncc3)cc2)n1` was tested. Which growth did it give?
Answer: 51%

Question: How did the growth turn out when `CS(=O)(=O)Nc1cc(-c2ccc3ncc(C#N)c(Nc4ccc(F)c(Cl)c4)c3c2)cnc1Cl` was run?
Answer: 21.9%

Question: `O=P(O)(O)OCC1OC(n2cnc3c(NCc4ccco4)ncnc32)C(O)C1O` (stereo unspecified) was tested. Which growth did it give?
Answer: 19.5%

Question: For `C=CN(C(=O)N1CCN(c2cc3c(cc2F)c(=O)c(C(=O)O)cn3C2CC2)CC1)c1nc(-c2ccc(OC)cc2)cs1`, which growth is on record?
Answer: 37.6%

Question: For `CC(=O)Oc1ccc(OC(C)=O)c2ccccc12`, which growth is on record?
Answer: 64.5%

Question: How did the growth turn out when `O=C1c2ccccc2C(=O)c2c1cc1c(c2[N+](=O)[O-])OCO1` was run?
Answer: -11.7% (active)

Question: With `Cc1cccc2c1C[C@@]1(C2=O)C(c2ccc(C(C)(C)C)cc2)=NOS1=O` (stereo partly specified) as the molecule, how does the growth read?
Answer: 86%

Question: With `COc1cccc(Nc2ncnc3cc(NC(=O)CCl)ccc23)c1` as the molecule, how does the growth read?
Answer: -26.4% (active)

Question: Which growth does the source give for `NC(N)=NS(=O)(=O)c1ccc(NC2=C(I)C(=O)c3ncccc3C2=O)cc1` here?
Answer: 94.1%

Question: Which growth does the source give for `Cc1c(CN)cc(-c2ccc(Cl)cc2)n1-c1ccccc1` here?
Answer: 88.1%
